Data reported in PubChem BioAssay (Tox21).
Active and inactive are the calls of the source. Calls follow the shape of the dose curve; as a rule, active = well fitted curve in the direction sought with a large enough effect in the repeat runs; inconclusive = weak or mixed curves; inactive = flat fitted curve, though single readings scatter.

assay: qHTS assay to test for compound auto fluorescence at 590 nm (red) in HepG2 cells (AID 720674); conditions: HepG2 autofluorescence, red 540/590 nm, 1 h; series mostly up to 91.3 µM; fluorescence, relative to Rose Bengal: at the top concentration
Outline: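 Fluorescence at 590 nm emission following 540 nm excitation was recorded from HepG2 wells one hour after compound transfer, with DMSO-only wells as vehicle and Rose Bengal sodium equivalency as the scale.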
% is scaled to controls: 0 for no effect and ±100 for the full control effect.

SMILES | fluorescence, relative to Rose Bengal | Potency
CCC(C)[O-].CCC(C)[O-].CCOC(=O)/C=C(/C)[O-].[Al+3] | 0.16% (inactive) | –
CCCCCCCCCCCCCC[N+](C)(C)Cc1ccccc1 | – | inactive
Oc1cc(Cl)cc(Cl)c1Cl | 0.0118% [at 95.7 µM] (inactive) | –
C#C[C@]1(O)CC[C@H]2[C@@H]3[C@H](C)CC4=C(CCC(=O)C4)[C@H]3CC[C@@]21C | -0.566% [at 46 µM] (inactive) | –
Nc1cc(Cl)c(O)c(Cl)c1 | -0.276% (inactive) | –
Cc1ccc(O)c(O)c1 | -0.353% (inactive) | –
Cc1ccc(C)cc1 | -0.0067% (inactive) | –
CN1CCN2c3ccccc3Cc3ccccc3C2C1 (centres undefined) | -0.0315% [at 46 µM] (inactive) | –
O=C(c1ccc(O)c(O)c1)c1ccc(O)cc1O | -0.244% (inactive) | –
O=C1NC(=O)[C@@H]2CC=CC[C@H]12 | -0.222% (inactive) | –
CC(C)(C)c1ccc(C(O)CCCN2CCC(C(O)(c3ccccc3)c3ccccc3)CC2)cc1 (centres undefined) | – | inactive
Cc1cc(=O)oc2cc(O)cc(O)c12 | -0.0669% (inactive) | –
Cc1cc(C(C#N)c2ccc(Cl)cc2)c(Cl)cc1NC(=O)c1cc(I)cc(I)c1O (centres undefined) | 0.121% [at 46 µM] (inactive) | –
CC[C@H](C)COC(=O)/C=C/c1ccc(N=Cc2ccc(OC)cc2)cc1 | -0.0397% (inactive) | –
COC1=C(OC)C(=O)C(CCCCCCCCCCO)=C(C)C1=O | -0.162% [at 46 µM] (inactive) | –
Cc1ccc(O)c(N)c1 | 0.0472% (inactive) | –
COC(C)=O | – | inactive
CN1CCN(Cc2cc(-c3ccc4[nH]c(=O)oc4c3)co2)[C@@H](c2ccc(F)cc2)C1 | -0.0565% (inactive) | –
C/C=C/C=C/COC(=O)C(C)C | 0.027% (inactive) | –
